For five compounds, growth results are on record in PubChem BioAssay (NCI).

“And” between values parts separate entries of the source, which are not always exact repeats. Equal values may be shown once. This is part of a sample that, as a whole, favours compounds with a hit. Of some 83,000 tested, about 20% had one in any assay.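 For each line, cells grew in 96-well plates with the test compound present at a single concentration for 48 hours.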 The source made the active and inactive calls. Rule for the calls: active = growth percent below 10; inactive = the rest.

Some test systems named below: HT29 colon; SNB-75 CNS; SNB-19 CNS; U251 CNS; PC-3 prostate; SK-MEL-5 melanoma; UACC-62 melanoma; LOX IMVI melanoma; SK-MEL-28 melanoma; SK-MEL-2 melanoma; EKVX NSCLC; SN12C renal; UO-31 renal; TK-10 renal; ACHN renal; CAKI-1 renal; A498 renal; CCRF-CEM leukemia; MOLT-4 leukemia; HCT-15 colon.
What all share (assay): NCI-60 one-dose screen, 48 h (100 = growth as untreated, 0 = no growth, -100 = all killed)
What all share (settings): 10 µM unless noted

On to `O=C(Nc1cccc(Cl)c1)c1cc2ccccc2cc1O`, for which the growth with HT29 colon is 104% (inactive) and 60.1% (inactive); in the experiment on SNB-75 CNS it was 45.7% (inactive) and 33.6% (inactive); with SNB-19 CNS it was 13.2% (inactive); in the experiment with U251 CNS, 13% (inactive) and 6.25% (active); in the experiment on PC-3 prostate, 1.88% (active) and -4.44% (active); with SK-MEL-5 melanoma, -14.7% (active) and -23.9% (active). Also, the growth in the experiment on UACC-62 melanoma is 13.8% (inactive) and 18.4% (inactive); in the experiment on LOX IMVI melanoma, 25.3% (inactive) and 11% (inactive); in the experiment on SK-MEL-28 melanoma, 35.7% (inactive) and 42% (inactive); in the experiment with SK-MEL-2 melanoma, 27.3% (inactive) and 7.7% (active); in the experiment with EKVX NSCLC it was 10.5% (inactive) and 15.9% (inactive); in the experiment on SN12C renal, 4.02% (active) and 7.65% (active). Moreover, the growth in the experiment with UO-31 renal was 5.45% (active) and -9.87% (active); in the experiment with TK-10 renal it was 54.7% (inactive) and 26.8% (inactive); with ACHN renal, 12.8% (inactive) and 12.2% (inactive); with CAKI-1 renal it was 3.2% (active) and -1.64% (active); in the experiment on A498 renal, -33.6% (active); in the experiment with CCRF-CEM leukemia, 38.2% (inactive) and 53.2% (inactive). Moreover, the growth with MOLT-4 leukemia is 26.3% (inactive) and 11.1% (inactive).
On to `C/C(=N\NC(=O)c1ccncc1)c1ccccc1O`, for which the growth in the experiment with HCT-15 colon is 22.8% (inactive) and 23.3% (inactive); in the experiment on HT29 colon, 29.7% (inactive) and 29.1% (inactive); with SNB-75 CNS, 89.5% (inactive) and 50.9% (inactive); with SNB-19 CNS it was 47.8% (inactive) and 46.6% (inactive); with U251 CNS, 33.8% (inactive) and 33.4% (inactive); with PC-3 prostate it was 44.4% (inactive) and 35.8% (inactive). For the same compound, the growth in the experiment on SK-MEL-5 melanoma was 38.7% (inactive) and 50% (inactive); in the experiment with UACC-62 melanoma it was 22% (inactive) and 30.6% (inactive); in the experiment with LOX IMVI melanoma it was 22.5% (inactive) and 10.9% (inactive); in the experiment with SK-MEL-2 melanoma it was 75.3% (inactive) and 18.8% (inactive); in the experiment with EKVX NSCLC, 16.5% (inactive) and 31.5% (inactive); in the experiment on SN12C renal, 45.9% (inactive) and 46.9% (inactive). The growth in the experiment on TK-10 renal is 34.7% (inactive) and 37.4% (inactive); in the experiment on ACHN renal it was 26.3% (inactive) and 26.5% (inactive); with CAKI-1 renal, 10.4% (inactive); in the experiment on CCRF-CEM leukemia, 16% (inactive) and 15.8% (inactive); with MOLT-4 leukemia, 7.82% (active) and 10.7% (inactive).
As for `Cc1cc(N=Nc2ccc(C)c(N=Nc3cc(C)c(N)cc3N)c2)c(N)cc1N`, the growth was 92.8% (inactive) and 40.8% (inactive) in the experiment with HT29 colon; 78% (inactive) and 72.7% (inactive) with SNB-75 CNS; 97.7% (inactive) and 91.2% (inactive) in the experiment on SNB-19 CNS; 97% (inactive) and 86.7% (inactive) in the experiment on U251 CNS; 64.6% (inactive) with PC-3 prostate; 100% (inactive) and 78.7% (inactive) with SK-MEL-5 melanoma. Besides, the growth in the experiment with UACC-62 melanoma was 91.7% (inactive) and 93.9% (inactive); in the experiment with LOX IMVI melanoma it was 90.8% (inactive) and 82.6% (inactive); in the experiment on SK-MEL-28 melanoma it was 98.9% (inactive) and 88.4% (inactive); in the experiment on SK-MEL-2 melanoma it was 107% (inactive); in the experiment with EKVX NSCLC it was 67.1% (inactive) and 72.3% (inactive); with SN12C renal it was 95.6% (inactive) and 85.7% (inactive). For the same compound, the growth in the experiment on UO-31 renal was 63.9% (inactive) and 51.5% (inactive); in the experiment on TK-10 renal, 93.7% (inactive) and 92.3% (inactive); with ACHN renal, 84.4% (inactive) and 81.8% (inactive); with CAKI-1 renal it was 78.2% (inactive) and 78.7% (inactive); in the experiment on A498 renal, 93.8% (inactive) and 85.9% (inactive); in the experiment on CCRF-CEM leukemia, 84.5% (inactive) and 61.3% (inactive). Also, in the experiment with MOLT-4 leukemia, the growth is 64.4% (inactive) and 61.8% (inactive).
Regarding `OC(CSc1ccccc1)CN1CCN(c2cccc(Cl)c2)CC1` (configuration not stated), the growth in the experiment on HT29 colon is 104% (inactive) and 96.5% (inactive); in the experiment with SNB-75 CNS, 91.7% (inactive) and 102% (inactive); with SNB-19 CNS it was 100% (inactive) and 111% (inactive); in the experiment with U251 CNS, 95% (inactive) and 102% (inactive); with PC-3 prostate, 92.9% (inactive) and 97.8% (inactive); in the experiment on SK-MEL-5 melanoma it was 97.4% (inactive) and 96.8% (inactive). Besides, the growth with UACC-62 melanoma was 92.2% (inactive) and 96.9% (inactive); with LOX IMVI melanoma, 96.7% (inactive) and 96.3% (inactive); in the experiment on SK-MEL-28 melanoma it was 103% (inactive) and 99.1% (inactive); in the experiment with SK-MEL-2 melanoma, 98.3% (inactive) and 100% (inactive); in the experiment with EKVX NSCLC, 102% (inactive) and 99% (inactive); with SN12C renal, 94.3% (inactive) and 103% (inactive). Besides, the growth in the experiment on UO-31 renal was 76% (inactive) and 75% (inactive); in the experiment with TK-10 renal, 101% (inactive) and 112% (inactive); in the experiment with ACHN renal, 103% (inactive) and 101% (inactive); in the experiment with A498 renal, 116% (inactive) and 89.9% (inactive); with CCRF-CEM leukemia it was 92.5% (inactive) and 98.1% (inactive); in the experiment with MOLT-4 leukemia, 76.1% (inactive) and 94.9% (inactive).
For `CCC(C)C1(C2CCCC2)NC(=O)NC1=O` (configuration not stated), the growth in the experiment with HCT-15 colon was 107% (inactive) and 102% (inactive); in the experiment on HT29 colon it was 97.3% (inactive) and 108% (inactive); in the experiment with SNB-75 CNS, 94.5% (inactive) and 103% (inactive); with SNB-19 CNS, 98.8% (inactive) and 99.7% (inactive); in the experiment with U251 CNS, 105% (inactive) and 108% (inactive); in the experiment on PC-3 prostate it was 102% (inactive) and 95.2% (inactive). For the same compound, the growth is 95.5% (inactive) and 96.8% (inactive) in the experiment on UACC-62 melanoma; 92.2% (inactive) in the experiment on LOX IMVI melanoma; 109% (inactive) and 108% (inactive) in the experiment on SK-MEL-28 melanoma; 94.2% (inactive) and 129% (inactive) in the experiment with SK-MEL-2 melanoma; 108% (inactive) and 100% (inactive) in the experiment with EKVX NSCLC; 100% (inactive) and 96% (inactive) in the experiment with SN12C renal. The growth in the experiment with UO-31 renal is 86.3% (inactive) and 96.6% (inactive); in the experiment with TK-10 renal, 92.4% (inactive) and 118% (inactive); in the experiment with ACHN renal, 111% (inactive) and 108% (inactive); with CAKI-1 renal, 112% (inactive) and 94% (inactive); in the experiment on A498 renal, 108% (inactive) and 81.8% (inactive); with CCRF-CEM leukemia, 92.8% (inactive) and 107% (inactive). Moreover, in the experiment with MOLT-4 leukemia, the growth was 91.2% (inactive) and 106% (inactive).
